Laboratory results as given in PubChem BioAssay (NCATS).
Results filed as inconclusive are left out. Activity calls are given as the source filed them. The call rests on the fitted dose curve; in most records, active means well fitted inhibition curve with a large enough effect; inconclusive means small, poorly fitted or top-dose-only effect; inactive means no such curve, though single readings can be large or run the other way.

Experiment: BET inhibitor-based combinations targeting novel dependencies in MECOM-rearranged (r) AML: HNT-34 cell line (AID 2202234); further: nearly all actives have a fitted effect of over 35% in size
Settings: HNT-34 AML viability, CellTiter-Glo luminescence, 48 h; series mostly up to 46 µM
Description: Ecotropic viral insertion site 1 (EVI1) is located on chromosome 3q26.2 as part of the MECOM (MDS and EVI1 complex) locus. Under normal hematopoiesis, EVI1 is a regulator of hematopoietic stem cell maintenance and self-renewal and EVI1 levels decrease as the cells differentiate. In approximately 5-10% of de novo acute myeloid leukemia (AML) EVI1 is aberrantly expressed, including Chromosomal inv(3)(q21;q26.2) or t(3;3)(q21;q26.2) alterations (MECOM-r) that account for about 50% of AML with EVI1 overexpression 31. AMLs with high levels of EVI1 have a poor prognosis and an overall survival time averaging between 10-14 months. EVI1 overexpression confers resistance in leukemia cells, highlighting the need to develop new targeted therapies for EVI1 overexpressing AMLs. Here, we performed an unbiased chemical drug screening by evaluating the single agent activity of a collection of 2,480 oncology-focused, approved and investigational drugs (NCATS Mechanism Interrogation Plates, MIPE v5.0) against a panel of seven AML cell lines. These included four MECOM-r cell-lines (AML-191, AML-194, UCSD-AML1 and HNT-34) and three non-MECOM-r AMLs (MV4-11, OCI-AML3 and SET-2). Exploiting the mechanistic redundancy built in the library, we identified target-level sensitivities in MECOM-r AML cells and relative activity as compared to other AML subtypes.
A collection of 2480 mechanistically annotated dugs (MIPE v5.0) was used to screen four 3q26.2 rearranged AML cell lines and three non-3q26.2 rearranged AML cell lines. This library purposely exploits redundancy by including multiple inhibitors of key onco-targets, while simultaneously encompassing mechanistic diversity, targeting more than 800 distinct mechanisms of action. Briefly, cells were seeded in 5 uL of growth media using a Multidrop Combi dispenser into 1536 well white polystyrene tissue culture treated plates (Corning) at a density of 500cells/well. For each cell-line, for each of the 2480 drugs in MIPE v5.0 library, an 11-point dose curve was generated via a 1536 pin-tool. Plates were incubated for 48 hr at standard incubator conditions, covered by a stainless steel gasketed lid to prevent evaporation. Cell viability was determined by luminescence based, Cell Titer Glo assay (Promega). In detail, 3 uL of Cell Titer Glo were added to each well and plates were incubated at room temperature for 15 min with a stainless-steel lid in place. Luminescence readings were taken using a Viewlux (PerkinElmer) with a 2 s exposure time per plate. Compound dose-response curves were normalized to DMSO and empty well controls on each plate. Quantitative drug activity data from dose-response curves was determined utilizing area Under the Curve (AUC) and Z-transformed AUC (Z-AUC, a mean-centering transformation applied to each individual cell-line screened).
Potency means the concentration at half of the fitted maximal effect.

Row | SMILES | Potency
1 | C=CC(=O)Nc1cccc(Oc2nc(Nc3ccc(N4CCN(C)CC4)cc3)nc3ccsc23)c1 | 8.33 µM (active)
2 | C[C@H]1C[C@H]2[C@@H]3CCC4=CC(=O)C=C[C@]4(C)[C@H]3C(=O)C[C@]2(C)[C@@]1(O)C(=O)CO | inactive
3 | CCC(=O)OCC(=O)C1(OC(=O)CC)C(C)CC2C3CCC4=CC(=O)C=CC4(C)C3(F)C(O)CC21C (stereo not given) | inactive
4 | CCn1c(=O)c2c(nc(/C=C/c3ccc(OC)c(OC)c3)n2C)n(CC)c1=O | inactive
5 | CN(C)Cc1cccc(N=C(c2ccccc2)c2c(O)[nH]c3cc(C(=O)N(C)C)ccc23)c1 | 14.8 µM (active)
6 | CCn1cc(-c2ccnc3[nH]c(-c4cccc(CN(C)C)c4)cc23)c(-c2ccc(NC(=O)N(C)C)cc2)n1 | 3.32 µM (active)
7 | CC(=O)N1CCN(c2ccc(NC(=O)Cc3cnc(-c4ccnc(F)c4)c(C)c3)nc2)CC1 | inactive
8 | Cc1ccc(C)c(OCCCC(C)(C)C(=O)O)c1 | inactive
9 | N#Cc1ccc(Cn2cncc2CN2CCN(c3cccc(Cl)c3)C(=O)C2)cc1 | 1.66 µM (active)
10 | COc1cc(OC)cc(N2CCN(C(=O)Nc3nc4cc(F)ccc4nc3OC)CC2)c1 | 0.833 µM (active)
11 | C[C@@H](Oc1cc(C(=O)Nc2ccc(C(=O)N3CCN(C)CC3)cc2)nnc1N)c1c(Cl)ccc(F)c1Cl | 1.18 µM (active)
12 | O=C(NC1CC1)c1cccc(-c2ccc3c(NC(=O)C4CC4)n[nH]c3c2)c1 | 3.32 µM (active)
13 | Cc1ccc2nc(NCCN)c3ncc(C)n3c2c1 | 8.33 µM (active)
14 | C[C@@H]1C[C@H](N)C[C@H](c2ccncc2NC(=O)c2ccc(F)c(-c3c(F)cccc3F)n2)C1 | 5.25 µM (active)
15 | Clc1cccc(C(c2ccc3nc[nH]c3c2)n2ccnc2)c1 (stereo not given) | inactive
16 | CN(C)CC[C@H](CSc1ccccc1)Nc1ccc(S(=O)(=O)NC(=O)c2ccc(N3CCN(Cc4ccccc4-c4ccc(Cl)cc4)CC3)cc2)cc1[N+](=O)[O-] | 1.86 µM (active)
17 | C[C@H]1O[C@@H](O[C@H]2[C@@H](O)C[C@H](O[C@H]3[C@@H](O)C[C@H](O[C@H]4CC[C@@]5(C)[C@H](CC[C@@H]6[C@@H]5C[C@@H](O)[C@]5(C)[C@@H](C7=CC(=O)OC7)CC[C@]65O)C4)O[C@@H]3C)O[C@@H]2C)C[C@H](O)[C@@H]1O | 0.105 µM (active)
18 | Cc1nc2cccc(N)c2c(=O)n1C1CCC(=O)NC1=O (stereo not given) | inactive
19 | COc1ccc(CNC(=O)c2cc(-c3cncc(Cl)c3)cnc2-c2ccccn2)nc1OC | inactive
20 | C=C1CCC2[C@](C)(CO)C(O)CC[C@]2(C)C1C/C=C1/C(=O)OCC1O (stereo not given in full) | 5.9 µM (active)

Row | SMILES | Potency
21 | CCO[C@@H]1OC(=O)C[C@@H]1NC(=O)[C@@H]1CCCN2C(=O)CC[C@H](NC(=O)c3nccc4ccccc34)C(=O)N12 | inactive
22 | COc1cc(=C2C=c3ccccc3=N2)[nH]/c1=C/c1[nH]c(C)cc1C | 3.72 µM (active)
23 | COc1ccc(-c2ccc3ncc4c(c3c2)n(-c2ccc(N3CCNCC3)c(C(F)(F)F)c2)c(=O)n4C)cn1 | 0.118 µM (active)
24 | COc1cc(/C=C/C(=O)CC(=O)/C=C/c2ccc(O)c(OC)c2)ccc1O | 14.8 µM (active)
25 | CC(=O)NCC(=O)N1[C@@H]2CC[C@H]1c1ccc(Nc3ncc(C(F)(F)F)c(NC4CCC4)n3)cc12 | 0.662 µM (active)
26 | Cc1onc(-c2ccc(F)cc2)c1COc1ccc(C(=O)N2CCS(=O)(=O)CC2)cn1 | inactive
27 | COc1cc2c3c(n(CCCN4CCOCC4)c(=O)c2cc1OC)-c1cc2c(cc1C3=O)OCO2 | 0.0934 µM (active)
28 | Cc1ccc(-n2nc(C(C)(C)C)cc2NC(=O)NCc2cc(F)ccc2Oc2ccc3c(cnn3CCO)c2)cc1 | 0.296 µM (active)
29 | COc1cc(-c2cn(C)c(=O)c3cnccc23)c(OC)cc1CN(C)C | inactive
30 | CCNc1cc(NC2CCC(O)CC2)nc(Nc2ccc3c(ccn3Cc3ccccc3)c2)n1 (stereo not given) | inactive
31 | CC[C@H](C)[C@@H]([C@@H](CC(=O)N1CCC[C@H]1[C@H](OC)[C@@H](C)C(=O)N[C@@H](Cc1ccccc1)c1nccs1)OC)N(C)C(=O)[C@@H](NC(=O)[C@H](C(C)C)N(C)C)C(C)C | inactive
32 | C=CC(=O)Nc1cccc(C)c1Nc1ncc2cc(-c3c(Cl)c(OC)cc(OC)c3Cl)ccc2n1 | 8.33 µM (active)
33 | COc1cc([C@@H](CC(=O)O)c2ccc(C)c(CN3C[C@@H](C)Oc4ccccc4S3(=O)=O)c2)cc2nnn(C)c12 | inactive
34 | O=C([O-])C[O-].[Pt+2] | inactive
35 | CC1(C)C(N(O)C(=O)Nc2ccc(Cl)cc2)N(c2ccc(Cl)cc2)C(=O)N1CC(=O)N/N=C/C=C/c1ccc([N+](=O)[O-])o1 (stereo not given) | 13.2 µM (active)
36 | OCCNC1CCCc2c1[nH]c1ccc(-c3ccccc3)cc21 (stereo not given) | 14.8 µM (active)
37 | OC[C@H]1O[C@@H](S[C@@H]2O[C@H](CO)[C@H](O)[C@H](n3cc(-c4cccc(F)c4)nn3)[C@H]2O)[C@H](O)[C@@H](n2cc(-c3cccc(F)c3)nn2)[C@H]1O | inactive
38 | COc1ccc2[nH]c(S(=O)Cc3ncc(C)c(OC)c3C)nc2c1 (stereo not given) | inactive
39 | Nc1cc(C(F)(F)F)c(-c2nc(N3CCOCC3)nc(N3CCOCC3)n2)cn1 | 2.63 µM (active)
40 | CCNC(=O)Nc1ccc(Oc2ncnc(N)c2/C=N/OC)cc1Cl | 20.9 µM (active)
